Molecules are shown by their SMILES. Measured potencies and affinities stand elsewhere.

In the assay the test system is Cryptococcus neoformans. As to conditions: Concentration 20 uM; ASSAY_TEST Inhibition of Fungal Growth; detection method Resazurin; Absorption (OD600-OD570); plate type 384well; NBS; CORNING #3640. For orientation: Alamar Blue is a resazurin reagent that responds to reducing activity.
On to `NC(=O)C[S+]([O-])C(c1ccccc1)c1ccccc1` (stereo unspecified) [MODAFINIL], for which the Inhibition is -0.59%. Take `CCCC(C)(COC(N)=O)COC(=O)NC(C)C` (stereo unspecified) [CARISOPRODOL]: the Inhibition is reported as 4.79%. Regarding `C[C@]12CCC(=O)C[C@@H]1CC[C@@H]1[C@@H]2CC[C@@]2(C)[C@H]1CC[C@]2(C)O` [MESTANOLONE], the Inhibition was 4.57%. Take `CN(C)CCc1c[nH]c2ccc(Cn3cncn3)cc12.O=C(O)c1ccccc1` [RIZATRIPTAN BENZOATE]: the Inhibition is recorded as -5.39%.

For `CC(NC(C)(C)C)C(=O)c1cccc(Cl)c1.Cl` (stereo unspecified) [BUPROPION HYDROCHLORIDE], the Inhibition was found to be 3.12%. Under `CCOC(=O)C1=C(COCCN)NC(C)=C(C(=O)OC)C1c1ccccc1Cl` (stereo unspecified) [AMLODIPINE] stands -10.38%. In the case of `CC(C)NCC(O)COc1cccc2[nH]ccc12` (stereo unspecified) [PINDOLOL], the Inhibition is given as -9.82%. With `Cl.Oc1ccc2c3c1OC1C(O)CC[C@@]4(O)[C@@H](C2)N(CC2CCC2)CC[C@]314` (stereo partly specified), the Inhibition is on record as -7.08%. Take `CC[C@@H]1/C=C/C=C/C[C@H](C)[C@@H](O)[C@](C)(O)C(=O)[C@H](C)[C@@H](O)[C@H](C)C(=O)[C@H](C)[C@@H](O)[C@H](C)/C=C/C(=O)O[C@H]2[C@@H](C)[C@@H](CC1)O[C@@]1(CC[C@@H](C)[C@@H](C[C@H](C)O)O1)[C@@H]2C`: the Inhibition is -9.53%.

For `CN1[C@@H]2CC[C@H]1C[C@@H](OC(=O)c1c[nH]c3ccccc13)C2.Cl`, the Inhibition is reported as -7.07%. As to `CCC1(c2ccc(N)cc2)CCC(=O)NC1=O` (stereo unspecified) [AMINOGLUTETHIMIDE], the Inhibition is given as -5.32%.

A word on the Inhibition: it is the change of the read-out against control, counted positive when it falls.

For the origin of these results see ChEMBL document CHEMBL4513141, “CO-ADD screening of NIH (USA) - Clinical Collection” (2021).
